Inconclusive results are not listed. Values without a mark were called inactive. Active and inactive are the calls of the source. Calls come from the whole dose curve; as a rule, active = well fitted activation curve with a large enough effect; inconclusive = small, poorly fitted or top-dose-only effect; inactive = flat fitted curve, though single readings scatter.
Experiment: qHTS for Activators of Parkin Expression: LOPAC Validation Assay (NLuc Reporter) (AID 720572;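 for activation: 0% = DMSO and 100% = positive control compound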)
Conditions: Parkin promoter NanoLuc reporter cells, luminescence; series mostly up to 46.1 µM; activation: at the top concentration
Source text: Parkin is an E3 ubiquitin ligase localized in the cytosol of cells expressed in many tissues, including brain, skeletal muscle, heart and liver tissues. One hour after stress induction by mitochondrial uncouplers (which mimic mitochondria damage by decreasing the mitochondrial inner membrane electrochemical gradient that is used to produce ATP), Parkin translocates from the cytosol to mitochondria in many cultured cell types, including neurons and HeLa cells. Administration of other mitochondrial poisons, such as Paraquat and azide in cells lacking mitochondrial DNA (mtDNA), induces Parkin translocation to mitochondria. […] It was proposed that Parkin (together with Pink1) mediates a mitochondrial quality control pathway to maintain organelle population fidelity by removing damaged mitochondria. Understanding the normal physiologic role of Parkin (and Pink1) may uncover novel treatment strategies for sporadic Parkinson's disease patients with mutation in these genes.
A cell based qHTS in 1536 well format was developed assess modulation of Parkin expression using a neuronal cell line that stably expresses a stably expresses a luminescent coincidence reporter (FLuc and NLuc reporters) behind the Parkin promoter. The LOPAC library is used to validate the assay for quantitative high-throughput screening. The data herein reports the signal from the NLuc reporter. An increase in this signal = activation of Parkin expression. For this assay , a positive control normalized signal increase corresponding to a high quality qHTS curve class in both luminescent channels is the desired outcome for this assay.
NIH Chemical Genomics Center [NCGC]
NIH Molecular Libraries Probe Centers Network [MLPCN]
Assay Submitter (PI): Richard Youle, National Institute of Neurological Disorders and Strokes (NINDS), NIH
[1] Narendra, D., et al., Parkin is recruited selectively to impaired mitochondria and promotes their autophagy. J Cell Biol, 2008. 183(5): p.
[2] Suen, D.F., et al., Parkin overexpression selects against a deleterious mtDNA mutation in heteroplasmic cybrid cells. Proc Natl Acad Sci U S A, 2010. […] 11835-40.
[3] Cheng K, Inglese J. A coincedence reporter-gene system for high-throughput screening. Nat Methods. 2012: 9(10);937
Five microliters (1,500 cells/well) of the Parkin coincidence reporter cells were seeded to 1536 well assay plates (Greiner Catalog # 789173-F) and incubated at 37 C, 5% CO2 for 24 hours. Compounds (23 nL) were pinned using the Kalypsys robotic system equipped with 1536 pin head adaptor in 7-point dose response. The assay plates were incubated for additional 24 hr at 37 C, 5% CO2 followed by a volume reduction in each well to 2 uL using an automated plate washer/aspirator. Following the volume reduction,2 uL of FLuc detection reagent and plates were incubated for 10 minutes at room temperature. The FLuc luminescence signal was obtained using the PerkinElmer ViewLux plate imager and then 2 uL of NanoLuc detection reagent was added to the plates. After another 10 minute incubation, NanoLuc signal was obtained using the PerkinElmer ViewLux plate imager as before. Data from each channel was normalized to DMSO (neutral control) and the positive control compounds (100%).
Potency is the fitted concentration of half-maximal effect.

| Compound | activation | Potency |
| --- | --- | --- |
| NC1CCN(O)C1=O (stereo not given) | 4.07% |  |
| O=C(O)CCC(=O)N1CCCC1C(=O)O (stereo not given) | -3.14% |  |
| C=CCN1CCc2cc(O)c(O)cc2C(c2ccccc2)C1 (stereo not given) | 1.09% |  |
| CCN1C(=O)C=CC1=O | 2.37% |  |
| Nc1ncnc2c1c(-c1ccc(Oc3ccccc3)cc1)cn2C1CCCC1 | -7.67% |  |
| c1ccc(C(NCCNC(c2ccccc2)c2ccccc2)c2ccccc2)cc1 | 27.3% |  |
| CN1CC(O)C(O)C(O)C1CO (stereo not given) | 2.22% |  |
| C[C@@]1(C2CCCC2)Cc2cc(OCC(=O)O)c(Cl)c(Cl)c2C1=O | 18.2% |  |
| NC(=O)CC[C@H](N)C(=O)O | 0.853% |  |
| O=C(O)c1ccccc1Nc1ccccc1 | 8.9% |  |
| COc1ccccc1N1CCN(CCCCN2C(=O)c3ccccc3C2=O)CC1 | -1.89% |  |
| NC(N)=NC(N)=Nc1ccccc1 | -0.667% |  |
| CC(=O)N[C@@H](Cc1c[nH]c2ccccc12)C(=O)OCc1cc(C(F)(F)F)cc(C(F)(F)F)c1 | -0.0093% |  |
| C[N+](C)(C)CC=O | -4.45% |  |
| Cc1cc2c(cc1Cl)N(C(=O)Nc1ccnc3ccccc13)CC2 | -3.09% |  |
| CCCCC[C@H](CC(=O)NO)C(=O)N[C@H](C(=O)N1CCC[C@H]1CO)C(C)C | -4.96% |  |
| O=c1onc2n1-c1cc(Br)ccc1OC2 | -3.21% |  |
| N#CC(C#N)=C(N)/C(C#N)=C/c1ccc(O)cc1 | -2.65% |  |
| O=c1[nH]c2ccccc2c2ccccc12 | 10.3% |  |
| O=c1oc(Cl)c(Cl)c2ccccc12 | -13.8% |  |

| Compound | activation | Potency |
| --- | --- | --- |
| Cn1cc(C(=O)OCC2CCN(CCNS(C)(=O)=O)CC2)c2ccccc21 | -6.1% |  |
| CC(C)(C)NCC(O)COc1cccc2[nH]c(=O)[nH]c12 (stereo not given) | -0.491% |  |
| [N-]=[N+]=Nc1ccc(C(=O)CSC[C@H](NC(=O)CC[C@H](N)C(=O)O)C(=O)NCC(=O)O)cc1 | 10.9% |  |
| O=C(O)[C@H]1NCCC[C@H]1C(=O)O | 4.4% |  |
| Cn1c(=O)c2[nH]c(-c3ccc(S(=O)(=O)O)cc3)nc2n(C)c1=O | -0.0612% |  |
| NCCNS(=O)(=O)c1cccc2c(Cl)cccc12 | 2.94% |  |
| Cc1nc(N=Nc2ccc(C(=O)O)cc2)c(COP(=O)(O)O)c(C=O)c1O | 18% |  |
| CN(C)CCCc1cc(C(=O)Nc2ccc(-c3ccncc3)cc2)ccc1O | 6.9% |  |
| CC1CCN=C(N)S1 (stereo not given) | 1.77% |  |
| COc1ccc2c(c1)CCC1C2CC[C@@]2(C)C1CC[C@@H]2NCCCCCCN1C(=O)C=CC1=O (stereo not given in full) | -0.586% |  |
| CC(N)(C(=O)O)c1ccc(C(=O)O)cc1 (stereo not given) | -3.41% |  |
| NC(=O)CNCCC(c1ccccc1)c1ccccc1 | 2.86% |  |
| COc1ccc(NC(=O)c2ccc(-c3ccc(-c4noc(C)n4)cc3C)cc2)cc1N1CCN(C)CC1 |  | 20.6 µM (active) |
| O=c1[nH]ccc2c(O)cccc12 | 2.85% |  |
| C[C@]12C=CC(=O)C=C1CC[C@@H]1C2=CC[C@]2(C)[C@@H](C(=O)CN3CCN(c4cc(N5CCCC5)nc(N5CCCC5)n4)CC3)CC[C@@H]12 | -6.34% |  |
| CCn1c(=O)[nH]c2cc(Cl)c(Cl)cc21 | 20.4% |  |
| c1ccc2c(c1)CCC[C@H]2Nc1nc2ccccc2[nH]1 | -2.58% |  |
| CC(=O)C(C)=O | 3.61% |  |
| CC(C)C[C@H](NC(=O)[C@H](O)[C@H](N)Cc1ccccc1)C(=O)O | -4.05% |  |
| CC(C)(CO)Cc1cc(C(C)(C)C)c(O)c(C(C)(C)C)c1 | 0.715% |  |
